Screening results deposited in PubChem BioAssay by National Center for Advancing Translational Sciences (NCATS).
The sample as a whole holds a higher share of hits than the screen did.
TDP1 cell noCPT: qHTS for Inhibitors of human tyrosyl-DNA phosphodiesterase 1 (TDP1): qHTS in cells in absence of CPT; DT40 Tdp1-/- hTDP1 cells, no CPT, ATP luminescence, 48 h; Potency, µM (highest dose often 46.2 µM), without a hit: top-dose activity change, negative = growth inhibition, most hits filed as inhibitors; actives 15% (n = 420,000); AID 686978, 2013; note: potency is the fitted concentration of half-maximal effect; nearly all actives have a fitted effect of over 55% in size
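Chicken DT40 Tdp1-/- cells complemented with human TDP1, screened without camptothecin (DMSO vehicle only), 400 cells/well. Compounds pin-transferred, cells incubated at 37 °C for at least 48 hr. Growth read as ATP-dependent luminescence (CellTiter-Glo, 30 min at RT).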
DT40 TDP1 CPT: growth inhibition of DT40 Tdp1-/-;hTDP1 cells with camptothecin (screen for TDP1 inhibitors); chicken DT40 Tdp1-/-;hTDP1 cells + 20 nM CPT, ATP luminescence, 48 h; actives 12% (n = 420,000); Potency, µM (top dose mostly 46.2 µM), for the others: at the top dose activity change, negative = growth inhibition, most hits filed as inhibitors; AID 686979; note: potency is the fitted concentration of half-maximal effect; nearly all actives have a fitted effect of over 55% in size
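Chicken DT40 Tdp1-/- cells complemented with human TDP1, 400 cells/well, exposed to compounds plus 20 nM camptothecin for at least 48 h at 37 C; viability read as ATP content by CellTiter-Glo luminescence.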
HT1080 IDH1KD tx: HT-1080 IDH1 knockdown cell toxicity (counter line); HT-1080 IDH1 knockdown viability, ATP luminescence, 48 h; Potency, µM (highest dose often 46.1 µM), without a hit: top-dose activity, negative = toxicity, hits mostly cytotoxic; actives 2% (n = 360,000); AID 686971;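 note: potency is the fitted concentration of half-maximal effect; 0% = DMSO wells and -100% = cell-free medium wells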
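IDH1KD HT-1080 cells, 750/well, RPMI + 5% FBS; compound pinned after 2 h settling; 48 h, 37 °C; CellTiter-Glo luminescence; % activity normalised to DMSO and no-cell wells; curves fitted, classed by r2 and efficacy.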
ALOX12 inh: ALOX12 (human) lipoxygenase inhibition. Potency, µM (highest dose often 108 µM), for the others: at the highest dose activity change, negative = inhibition, most hits filed as inhibitors. AID 1671190. actives 1.1% (n = 580,000). P18054. purified 12hLO, xylenol orange hydroperoxide absorbance; note: potency is the fitted concentration of half-maximal effect
Target sequence (P18054 whole entry, looked up): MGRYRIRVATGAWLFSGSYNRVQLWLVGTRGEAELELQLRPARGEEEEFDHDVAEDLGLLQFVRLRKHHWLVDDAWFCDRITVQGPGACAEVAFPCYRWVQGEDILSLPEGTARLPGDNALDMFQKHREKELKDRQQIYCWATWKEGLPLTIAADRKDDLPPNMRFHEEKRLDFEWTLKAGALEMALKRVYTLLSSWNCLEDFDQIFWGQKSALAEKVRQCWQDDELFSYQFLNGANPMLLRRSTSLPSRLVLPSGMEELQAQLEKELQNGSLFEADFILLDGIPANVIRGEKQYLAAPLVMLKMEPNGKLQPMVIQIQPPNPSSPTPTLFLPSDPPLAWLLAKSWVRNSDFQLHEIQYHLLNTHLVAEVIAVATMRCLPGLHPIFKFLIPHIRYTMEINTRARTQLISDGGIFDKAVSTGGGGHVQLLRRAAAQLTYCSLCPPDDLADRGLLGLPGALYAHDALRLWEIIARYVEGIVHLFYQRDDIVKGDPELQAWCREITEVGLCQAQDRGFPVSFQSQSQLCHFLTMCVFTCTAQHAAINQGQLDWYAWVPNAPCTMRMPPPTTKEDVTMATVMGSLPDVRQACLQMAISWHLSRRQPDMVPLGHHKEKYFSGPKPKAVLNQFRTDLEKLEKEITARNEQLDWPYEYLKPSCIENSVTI
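Hydroperoxide product was detected by ferrous iron/xylenol orange as the 573 to 405 nm absorbance ratio. Arachidonic acid at 40 uM (final) was turned over for 30 min at room temperature by 150 nM human 12hLO, pH 7.0 Hepes buffer, after 15 min compound preincubation.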
HT1080-NT tox: kills 2HG-producing HT-1080-NT fibrosarcoma cells | HT-1080-NT fibrosarcoma viability, CellTiter-Glo ATP luminescence, 48 h | Potency, µM (doses to about 46.1 µM), inactives show at the highest dose activity, negative = less viability, actives largely listed as cytotoxic | actives 1.6% (n = 360,000) | AID 686970;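 note: NT is the 2HG producing partner of a matched IDH1 knockdown line; potency is the fitted concentration of half-maximal effect; 0% = DMSO-treated cells and -100% = media-only wells without cells; nearly all actives have a fitted effect of over 55% in size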
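HT-1080-NT; 750 cells/well; 5% FBS RPMI; 48 h compound, 37 degrees C; CellTiter-Glo luminescence; curve fitting and curve-class assignment.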
IL1B secr inh: inhibitors of inflammasome signaling (IL-1 beta secretion). actives 4.7% (n = 360,000). AID 743279. THP-1 LPS/ATP IL-1B secretion, AlphaLISA, 16 h; active compounds read low. activity change, % at 57.5 µM; in the data active = activity change below about -50%; inconclusive = mostly about -30% to -49%
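Secreted IL-1B measured by AlphaLISA bead assay after 16 h compound exposure of THP-1 cells; compounds (final up to 57.5 uM) added 1 h before LPS (250 ng/mL) and ATP (1.25 mM) stimulation; lower signal means less secretion.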
Starred values were filed as active, the others as inactive; i = inactive; ? = inconclusive; / = no result given; [ ] = remark or other dose. Unless noted, calls come from the whole dose curve; as a rule, active = well fitted curve in the direction sought with a large enough effect; inconclusive = small, poorly fitted or top-dose-only effect, or another doubt; inactive = no such curve, though single readings can be large; an effect the other way counts as inactive or inconclusive. Unless noted, % is set by controls: 0 for no effect and ±100 for the full control effect.

SMILES	TDP1 cell noCPT	DT40 TDP1 CPT	HT1080 IDH1KD tx	ALOX12 inh	HT1080-NT tox	IL1B secr inh
CCCNC(=O)N1CCC2(CC1)CC(c1ccccc1)C(=O)N2C (stereo not given)	/	/	/	9%	/	/
COc1ccccc1NC(=O)CN1CCN(CC(=O)Nc2ccc(F)cc2F)CC1	-22%	-27%	22%	8%	0%	37
CC(C)COc1ccc(C(=O)Nc2ccc(NC(=O)c3ccco3)c(Cl)c2)cc1	-25%	?	15µM*	0%	?	-6
Cc1cc(C)cc(NC(=O)c2nnn(Cc3cc(C)ccc3C)c2N)c1	?	21µM*	?	/	-24%	0
Cc1ccc(C(=O)c2c3ccc([N+](=O)[O-])cc3[n+]([O-])n2CCC(N)=O)cc1	15µM*	5.8µM*	-17%	?	-8%	1
Cc1ccc(C(=O)/C=C/C(=O)O)cc1	26µM*	?	?	-17%	?	-6
O=C(Cc1cccc(NC(=O)C2CCCN(C(=O)C3CCC3)C2)c1)Nc1ccc(C(=O)N2CCOCC2)cc1 (stereo not given)	-17%	-26%	10%	-3%	3%	-12
N#C/C(=C\c1ccc(N2CCOCC2)o1)C(=O)NC1CCCCC1	?	-20%	-1%	?	8%	-10
CCN(CC)c1ccc(S(=O)(=O)N(CC)CC)cc1NC(=O)C1CCCC1	?	?	-13%	-1%	0%	-4
CCc1noc(-c2cccn3c(CNC(=O)c4ccccc4OC)nnc23)n1	/	/	/	74%	/	/
COC(=O)[C@@]1(Cc2ccc(F)cc2)[C@H]2c3cc(C(=O)N(C)C)n(CCc4c[nH]c5ccc(O)cc45)c3C[C@H]2CN1C(=O)c1ccccc1	?	?	-13%	-26%	-18%	-5
O=C(c1cc(F)c(F)cc1Cl)N1CCN(c2ncccn2)CC1	10%	7%	-10%	9%	-9%	-1
Cc1ccc(-n2cc(CN3CCN(c4ccccn4)CC3)c(-c3ccc(F)cc3)n2)cc1	16µM*	4%	?	6%	10%	?
OC(CN1CCCC1)c1ccccc1 (stereo not given)	-28%	?	/	/	/	/
CCN1C(=O)c2ccccc2S(=O)c2ccc(C(=O)N3CCN(c4cc(Cl)ccc4C)CC3)cc21 (stereo not given)	23µM*	?	/	-22%	/	/
Cc1ccc(C(=O)/C=C\N(C)C)cc1	/	/	/	56µM*	/	/
CC(C)Oc1ccc2c(NC(=O)c3ncc(F)cc3F)nn(CC(F)(F)F)c2c1	/	/	/	31%	/	/
CCn1nc(-c2ccccc2)c(-c2ccccc2)c(C(=O)Nc2ccc(S(N)(=O)=O)cc2)c1=O	?	?	/	-16%	/	/
COC1CCC12CCN(C(=O)Cc1cccnc1)CC2 (stereo not given)	/	/	/	19%	/	/
Cc1coc2cc3oc(=O)c(CCC(=O)NCCCn4ccnc4)c(C)c3cc12	?	?	5%	0%	5%	-18
Cc1ccc(-c2nn(-c3ccccc3)cc2C(=O)N2CCN(c3ccccn3)CC2)cc1	29µM*	?	?	-5%	?	?
CCn1cnnc1-c1cccc(NC(=O)c2ccc(Br)cc2)c1	/	/	/	24%	/	/
CCCNC(=O)c1nn2c(C(F)(F)F)cc(-c3ccccc3)nc2c1Cl	?	?	-18%	24%	?	-15
Cc1cccc(NC(=O)c2ccc3c(c2)CCN3S(C)(=O)=O)c1	-1%	-19%	5%	3%	-4%	-64*
COC(=O)c1cc(C)sc1NC(=O)CN1CCN(C(=O)C2CCCO2)CC1 (stereo not given)	-15%	6%	5%	1%	2%	i
SMILES	TDP1 cell noCPT	DT40 TDP1 CPT	HT1080 IDH1KD tx	ALOX12 inh	HT1080-NT tox	IL1B secr inh
O=C1N=C(N2CCCC2)S/C1=C\c1ccccc1	-20%	-24%	6%	34%	-3%	-6
CC1(C)CC(N=c2cc(-c3ccccc3)oc3ccc(Cl)cc23)CC(C)(C)N1	5.8µM*	5.2µM*	16µM*	?	7.3µM*	-102*
CCOC(=O)C1=C(N2CCCCC2)c2cc3c(n2C1=O)CCCC3	9.2µM*	?	-6%	-5%	-2%	0
O=c1cc(C(F)(F)F)[nH]c2ccc(C(F)(F)F)cc12	0.73µM*	7.3µM*	?	0%	?	?
CC1CCN(C(=O)CSc2nnc(-c3ccc(S(=O)(=O)N4CCOCC4)cc3)n2C)CC1	-12%	-23%	16%	2%	1%	16
COc1cc(/C=N/NC(=O)/C(=C\c2ccc([N+](=O)[O-])cc2)NC(=O)c2ccccc2)cc(OC)c1O	?	-30%	-13%	?	-4%	1
Cc1ccc(CNC(=O)c2c(Nc3ccccc3C)sc(C(=O)c3ccc(F)cc3)c2N)cc1	15µM*	?	/	?	/	/
Cc1nc(SC2CC(=O)N(c3ccccc3)C2=O)n[nH]1 (stereo not given)	5.2µM*	1.5µM*	12%	1%	17%	-23
CCc1ccc(NC(=O)N(Cc2c[nH]c3ccccc23)C2CCCCCC2)cc1	7.3µM*	21µM*	/	2%	/	/
O=C(Nc1ccc(Cl)cc1Cl)[C@@H]1CC=C[C@@H]2CCN(C3CCCCC3)C(=O)[C@@H]21	18µM*	16µM*	/	/	/	/
COC(=O)N1CCC2(CCCN(Cc3cc(C(F)(F)F)cc(C(F)(F)F)c3)C2)CC1	1%	-2%	/	-4%[57.4 µM]	/	/
Nc1[nH]n2c(=O)c3c(nc2c1N=Nc1ccc(Cl)cc1)CCCC3	?	?	-2%	-6%	-3%	-19
COc1cc(C=O)ccc1OCC(=O)Nc1cccc(S(=O)(=O)N(C)c2ccccc2)c1	12µM*	?	-2%	13%	6%	-8
CCN1CCN(Cc2ccc(NC(=O)c3ccc(C)c(NC(=O)c4c[nH]c5cc(C(F)(F)F)ccc5c4=O)c3)cc2C(F)(F)F)CC1	4.1µM*	4.6µM*	3.3µM*	?	3.3µM*	-105*
COC(=O)[C@]12CCCCC=C1N(Cc1ccccc1)C(=O)[C@H](CC(=O)NCCCCc1ccccc1)C2	?	23µM*	?	-7%	?	-20
O=C(NCC(O)c1ccc(F)cc1)Nc1ccc(F)cc1 (stereo not given)	/	/	/	47%	/	/
FC(F)(F)Sc1ccc(NC(=S)NCc2ccccc2)cc1	21µM*	?	-26%	40µM*	-16%	-88*
COc1cccc(OCc2cc(/C=N/Nc3ccc(C(=O)O)cc3)ccc2OC)c1	21µM*	21µM*	?	0%	21µM*	19
COc1cc(/C=C/C(=O)OCC(=O)NCCc2ccccc2)cc(OC)c1OC	-4%	1%	-4%	-8%	-4%	17
O=C(CN1CCN(c2cnn(-c3ccccc3)c(=O)c2Cl)CC1)Nc1ccc2c(c1)OCCO2	/	/	/	-28%	/	/
